Hits are enriched below; roughly 0.61% of the tested compounds scored in any of these assays.
Cathepsin G inh: cathepsin G (human) inhibition; P08311; purified enzyme, AMC-tetrapeptide fluorescence, pooled mixtures; inhibition, % at 5 µM (by protocol); 62,000 compounds, 0.2% hits; AID 581;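 active = inhibition above 20% in each of the two mixture wells holding the compound; inactive = inhibition of 20% or less in either well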;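 also: 0% = enzyme control without mixture and 100% = blank lacking enzyme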
FXIIa inh mix: inhibitors of human coagulation factor XIIa, pooled mixtures; P00748; purified FXIIa, fluorogenic substrate; inhibition, % at 5 µM; 62,000 compounds, 0.2% hits; AID 684;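 also: 0% = enzyme without compound and 100% = no enzyme blank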
C1s block: blocks human complement C1s protease activity; P09871; mean inhibition % of two 10-compound mixtures (active compounds read high), % at 5 µM (by protocol); AID 538; 62,000 compounds, 0.16% hits; purified C1s, fluorogenic AMC substrate, pooled mixtures;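 active = inhibition above 20% in each of the two 10-compound mixture wells holding the compound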;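 also: 0% = enzyme wells lacking compound mixture and 100% = no-enzyme blank wells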
FXIa inh mix: factor XIa (human) inhibition, mixture screen; P03951; purified FXIa, fluorogenic substrate, pooled mixtures; inhibition, % at 5 µM; 62,000 compounds, 0.19% hits; AID 680;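 also: each value is inhibition by a whole ten-compound pool holding the compound; 0% = enzyme with no mixture and 100% = wells lacking enzyme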
Numbers without * were called inactive. Rule as the data show it, unless noted: active = inhibition above about 20% (passing the limit was not always enough); inactive = the rest.

How did CC1CN=C(Nc2cccc3ccccc23)S1 (configuration not stated) do in these assays?
Cathepsin G inh: 30.1; FXIIa inh mix: 0.2; C1s block: 35.1*; FXIa inh mix: 30.0

Results for c1ccc(C2CC3CC4(CCCC4)N2O3)cc1 (configuration not stated) ?
Cathepsin G inh: 9.3; FXIIa inh mix: 9.5; C1s block: 13.1; FXIa inh mix: -1.5

High-throughput results (PubChem BioAssay)
